Inhibition data for 13 compounds are collected here from ChEMBL document CHEMBL3433997, “St. Jude Leishmania screening dataset” (2016).

Assay type in all cases: functional
Assay [1] deals with Solute carrier family 2, facilitated glucose transporter member 1 (Homo sapiens) (UniProt P11166). The assay is described as follows: ST_JUDE_LEISH: Cytotoxicity at 2uM final concentration against transgenic Leishmania Mexicana promastigotes LmGLUT1 that are glucose transport deficient and complemented with the human glucose transporter GLUT1. Activity is measured by DNA content using SYBR green in vitro.

In assay [2] the target is Hexose transporter 1 (Plasmodium falciparum) (UniProt O97467). Nature of the assay: ST_JUDE_LEISH: Cytotoxicity at 2uM final concentration against transgenic Leishmania Mexicana promastigotes LmPfHT that are glucose transport deficient and complemented with the Plasmodium falciparum hexose transporter. Activity is measured by DNA content using SYBR green in vitro.
Assay [3] addresses Glucose transporter (Leishmania mexicana) (UniProt O61059). The assay is described as follows: ST_JUDE_LEISH: Cytotoxicity at 2uM final concentration against transgenic Leishmania Mexicana promastigotes LmGT2 that are glucose transport deficient and complemented with the L. Mexicana glucose transporter 2. Activity is measured by DNA content using SYBR green in vitro.

The structures appear in SMILES notation.

In general, inhibition refers to the change of the read-out against control, counted positive when it falls.

Sequence of Solute carrier family 2, facilitated glucose transporter member 1 (Homo sapiens) (P11166 whole entry): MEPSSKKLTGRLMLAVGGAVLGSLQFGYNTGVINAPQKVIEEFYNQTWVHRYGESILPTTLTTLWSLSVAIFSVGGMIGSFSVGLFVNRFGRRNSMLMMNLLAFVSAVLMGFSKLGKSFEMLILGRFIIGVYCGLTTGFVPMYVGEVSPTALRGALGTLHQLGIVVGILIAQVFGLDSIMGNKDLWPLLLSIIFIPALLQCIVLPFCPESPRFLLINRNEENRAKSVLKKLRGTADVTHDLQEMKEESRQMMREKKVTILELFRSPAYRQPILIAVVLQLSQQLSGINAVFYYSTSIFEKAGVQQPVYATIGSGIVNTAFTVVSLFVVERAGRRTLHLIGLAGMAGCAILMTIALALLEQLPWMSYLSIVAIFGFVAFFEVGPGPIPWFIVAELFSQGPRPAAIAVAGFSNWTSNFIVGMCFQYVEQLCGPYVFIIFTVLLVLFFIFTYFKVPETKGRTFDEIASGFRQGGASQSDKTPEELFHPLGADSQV

Turning to `Cc1cc(C)cc(NC(=S)NCCCCN2CCN(c3cccc(Cl)c3)CC2)c1`, the inhibition in assay [1] is -0.5%; in assay [2] it was -1.31%; in assay [3], -4.65%.

Take `Cc1cc(N/N=C/c2ccccc2[N+](=O)[O-])c2ccc(F)cc2n1`: the values for the inhibition in assay [1], in assay [2] and in assay [3] were 2.1%, 4.11% and 1.62%, respectively.

As to `O=C(Cc1ccc(NC(=O)c2ccc(O)c(-c3ccc(Cl)c(Cl)c3)c2)cc1)NCc1cccc(C(F)(F)F)c1`, the inhibition in assay [1] worked out at 2.33%; in assay [2] it was 2.65%; in assay [3], 1.16%.

With `COc1ccc(CN2CCN(Cc3cc(Cl)ccc3O)CC2CCO)c(C)c1C` (centres undefined), the inhibition in assay [1] is -1.12%; in assay [2], 0.94%; in assay [3], 0.13%.

In the case of `CCN(Cc1cccc2ccccc12)c1ccc2nc(N)nc(N)c2c1`, the results for the inhibition in assay [1], in assay [2] and in assay [3] were 97.2%, 99% and 84%, respectively.

In the case of `O=C(N1CCN(c2ccnc3cc4c(cc23)N(Cc2ccccc2)CC4)CC1)C(F)(F)F`, the inhibition amounted to 2.23% in assay [1], 3.24% in assay [2] and 4.39% in assay [3].

Regarding `Cc1cccc2nc(-c3cccc(-c4ccc(NC(=O)NC5CC5c5ccccc5)cc4)c3)[nH]c12` (centres undefined), the inhibition in assay [1] amounted to 6.4%; in assay [2] it was 3.69%; in assay [3], 5.64%.

Consider `NC1=NC2(CCCCC2)N(OCCCCCCN2C(=O)c3ccccc3C2=O)C(N)=N1`, for which the inhibition in assay [1] was determined as 12.9%; in assay [2], 7.88%; in assay [3] it was 11.2%.

In the case of `O=S(=O)(Nc1ccc(CCN2CCC(N3CCCCC3)CC2)cc1)c1cccc(C(F)(F)F)c1`, the inhibition in assay [1] stood at 6.42%; in assay [2], 7.5%; in assay [3], 5.56%.

On to `CCNC(=O)c1ccc2c(c1)c(C)c(C)n2Cc1ccc(F)cc1`, for which the inhibition in assay [1] was 0.6%; in assay [2] it was -0.64%; in assay [3], 1.15%.

As for `Cc1ccc(C(=O)NC2C(=O)NC2c2ccccc2)c(C)c1` (centres undefined), the inhibition was 3.72% in assay [1], 4.84% in assay [2] and 2.37% in assay [3].

Consider `CC1CCCC(Nc2noc(-c3sccc3Br)n2)C1` (centres undefined), for which the inhibition in assay [1] was -0.93%; in assay [2], 0.6%; in assay [3], -2.55%.

Take `Nc1nccc2ccc(-c3ccsc3)cc12`: the values for the inhibition in assay [1], in assay [2] and in assay [3] were 5.2%, 3.92% and 4.09%, respectively.
